The entries come from a sample that favours hits as a whole.
Pf Dd2 growth = blocks in vitro growth of P. falciparum Dd2. AID 1347417. Potency, µM (top dose mostly 28.9 µM), for inactives: top-dose activity, negative = inhibition, usual class: inhibitors. P. falciparum Dd2 growth, SYBR Green, 72 h. 4.3% of 120,000 active; active means well fitted inhibition curve with a large enough effect;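 further: plate controls were DMSO vehicle for no effect and reference drug for full effect; nearly all actives have a fitted effect of over 65% in size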
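Readout: SYBR Green fluorescence, 485 nm excitation, 535 nm emission, after ~16 h lysis at 37C. Before that, Dd2-infected red cells (2.5% hematocrit) grew 72 h with compound, 29 uM top final concentration.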
* marks the source's active call; other numbers are inactive results; [ ] = another dose, or the depositor's remark. Potency means the concentration at half of the fitted maximal effect.

For O=C(NCC1CC1)c1cccc(OC2CN(C3CCOCC3)C2)c1 the results were Pf Dd2 growth inactive.
O=C1COc2ccc(Nc3ccccc3)nc2CN1CCOc1ccccc1 was read as Pf Dd2 growth -8.9%[44.1 µM].
Screening OCc1cccc(-c2ccc3ncc(Nc4ccnc(N5CCOCC5)c4)n3n2)c1 returned Pf Dd2 growth inactive.
`C=CCN1CCN(C(=O)C2N(C(C)C)C(=O)C23CCCCC3)CC1` (centres undefined) gave Pf Dd2 growth -20.7%.
O=C1CCN(C(=O)CC2CCCCC2)CCCOCCN1 was read as Pf Dd2 growth 7.9%.
For Cc1ccc(NC(=O)c2ccc3c(c2)N(C)C2CCCCCN2C3=O)c(F)c1 (centres undefined) the results were Pf Dd2 growth inactive.
`COCCn1cnnc1C(C)Nc1nc(C(C)C)nc2c1cnn2C` (centres undefined) gave Pf Dd2 growth 1.2%.
For O=C1Nc2ccccc2C12CCN(Cc1ccc(C(F)(F)F)cc1)CC2 the results were Pf Dd2 growth 12.6µM*.
Screening O=C(C1CCCC1)N1CC2(CCCCN2CC2CC2)Cc2ccccc21 (centres undefined) returned Pf Dd2 growth -16.8%.
CCC1CCCCN1CCCNC(=O)c1ccc2c(c1)N(Cc1cccc(Cl)c1)C(=O)c1ccccc1S2(=O)=O (centres undefined) was read as Pf Dd2 growth -5.9%.
For CCc1cccc(NC(=O)c2c(C)oc3ncnc(N4CCCCC4)c23)c1 the results were Pf Dd2 growth -10.3%.
Cn1nc(-c2ccc3ccccc3c2)cc1[C@H]1CN2CC[C@H]1C[C@@H]2COC(=O)Nc1cccc(C(F)(F)F)c1 was read as Pf Dd2 growth 21.0%.
Screening Cc1ccc(Nc2nc3nonc3nc2Nc2cccc(C(F)(F)F)c2)cc1Cl returned Pf Dd2 growth 1.12µM*.
CC(C)N(C)Cc1ccc(-c2nc(-c3ccncc3)cc(=O)[nH]2)cc1 was read as Pf Dd2 growth -15.2%.
For CS(=O)(=O)N1CC(F)(F)C[C@H]1c1nc(-c2ccncc2)no1 the results were Pf Dd2 growth 16.0%.
`COC1CN(c2ccc(C)cc2)C12CCN(C(=O)c1sc(C)nc1C)CC2` (centres undefined) gave Pf Dd2 growth -14.8%.
For COCc1cc(=O)n(CC(=O)Nc2ccc(F)cc2)c(N2CCOCC2)n1 the results were Pf Dd2 growth 24.8%.
Screening Cc1nc(-c2ccccc2)cc([C@H]2CN3CC[C@H]2C[C@@H]3CNC(=O)N2CCOCC2)n1 returned Pf Dd2 growth inactive.
Cc1nnc2n1C(C)CN(C(=O)COc1ccc(-n3cnnn3)cc1)C2 (centres undefined) was read as Pf Dd2 growth -0.5%.
Screening CCC(=O)N1CCc2cc(Br)cc(S(=O)(=O)CCC(=O)N3CCN(c4cc(C)ccc4C)CC3)c21 returned Pf Dd2 growth -8.9%.
C=C[C@H]1CN2CC[C@H]1C[C@@H]2CNS(C)(=O)=O was read as Pf Dd2 growth -12.8%[44.1 µM].
Screening Cc1ccc(CNC(=O)NCC23CCC=C2N(C)C(=O)CC3)cc1 (centres undefined) returned Pf Dd2 growth -1.8%.
For O=C(NC1CCCN(c2cc(-c3ccc(F)cc3)[nH]n2)C1)c1cccc(Br)c1 (centres undefined) the results were Pf Dd2 growth -6.6%.
CCOc1ccccc1NC(=O)c1sc2nc(C)cc(C)c2c1N was read as Pf Dd2 growth -11.3%.
Screening CCOC(=O)c1oc2ccc(S(=O)(=O)NCC3Cn4cccc4C(=O)N3C)cc2c1C (centres undefined) returned Pf Dd2 growth 12.6µM*.
O=C(NCc1ccc2c(c1)OCO2)c1ccc2c(c1)N(Cc1c(F)cccc1Cl)C(=O)c1ccccc1S2 was read as Pf Dd2 growth 7.08µM*.
Cc1cnc(C2CCC2)n1CCN was read as Pf Dd2 growth -6.5%.
`COc1ccc(-c2ccc(C(=O)N[C@H](c3ccccn3)C3CC(O)C3)o2)cc1` (some centres undefined) gave Pf Dd2 growth -23.1%.
For Cc1nc(C2(C)CCN(S(=O)(=O)c3c(C)noc3C)CC2)no1 the results were Pf Dd2 growth -7.7%.
For COCCNC(=O)[C@@H]1Cc2cn(Cc3cccnc3)c3cccc(c23)[C@H](CC(C)C)N1 the results were Pf Dd2 growth 11.2µM*.
`Cc1ccc(Cn2c(=O)n(Cc3ccco3)c(=O)c3sc4ccccc4c32)cc1` gave Pf Dd2 growth 42.1%.
Screening COc1ccc(N2Cc3c(ncnc3N3CCN(C(C)=O)CC3)N(C)CC2=O)cc1 returned Pf Dd2 growth 14.2%.
Screening c1ccc(CN2CCNc3cc(-c4ccncc4)ncc3C2)cc1 returned Pf Dd2 growth -25.5%[44.1 µM].
`Cc1ccc(OCc2nc(C3CCCCN3)no2)cc1` (centres undefined) gave Pf Dd2 growth -14.7%.
`COc1ccc(OC)c(CCNc2ncnc3onc(-c4ccc(Cl)cc4)c23)c1` gave Pf Dd2 growth 11.2µM*.
O=C(NC1CC1)[C@@H]1CN(Cc2cc(F)c(F)cc2F)C[C@H]1CO was read as Pf Dd2 growth -21.8%.
Cc1ccc(-c2noc([C@@H]3C[C@H](NC(=O)CC(C)(C)CC(=O)O)CN3C)n2)cc1 was read as Pf Dd2 growth inactive.
For CCCCN(C)C(=O)c1ccc2c(c1)N(Cc1cccc(F)c1)C(=O)c1ccccc1S2 the results were Pf Dd2 growth inactive.
CCCSc1nc2ccccc2c(=O)n1-c1ccccc1OC was read as Pf Dd2 growth -8.1%.
`Cc1nc(-c2cccs2)cc([C@H]2CN3CC[C@H]2C[C@@H]3CNC(=O)Nc2cccc(C(F)(F)F)c2)n1` gave Pf Dd2 growth 8.91µM*.
For COc1cccc(NC(=O)c2ccc3c(c2)NC(C)(COCCN(C)C)CO3)c1 (centres undefined) the results were Pf Dd2 growth -9.0%[44.1 µM].
CCOc1cccc(CN2CC[C@H](CNC(=O)NC)[C@H](N(C)C)C2)c1 was read as Pf Dd2 growth -19.1%.
O=C(Nc1ccccc1)c1ccc2c(c1)OCCN(CCC(F)(F)F)C2 was read as Pf Dd2 growth inactive.
CCOCC1(C)COc2ccc(C(=O)N(C)c3ccccc3)cc2N1 (centres undefined) was read as Pf Dd2 growth inactive.
`O=C(C1CCCN(c2nc3ncccc3o2)C1)N1CCOCC1` (centres undefined) gave Pf Dd2 growth -8.9%[44.1 µM].
Screening CCCCOc1cccc(C(=O)N(Cc2cccs2)c2ccc(OC)cc2)c1 returned Pf Dd2 growth 0.316µM*.
`CCc1cc(=O)n(CC(=O)N2CCN(c3ccccc3F)CC2)c(N2CCOCC2)n1` gave Pf Dd2 growth 7.94µM*.
`Cc1ccc(-c2cc3c(=O)n(CCNC(=O)c4cnccn4)ccn3n2)cc1C` gave Pf Dd2 growth inactive.
Screening COc1ccc(-c2nc(-c3ccccc3)nc3c2CN(C(=O)C2CC2)CC3)cc1 returned Pf Dd2 growth 11.2µM*.
Screening Cc1cccc(Cn2c(=O)n(Cc3ccccc3)c(=O)c3sc4ccccc4c32)c1 returned Pf Dd2 growth 8.91µM*.
`CN1CCN(Cc2nc(C3(O)CCN(C)CC3)cs2)CC1` gave Pf Dd2 growth 4.3%[44.1 µM].
For CCCC(=O)N1Cc2ccccc2CC2(CCCN2Cc2ccncc2)C1 (centres undefined) the results were Pf Dd2 growth 8.91µM*.
CN1Cc2cccn2CC1CNC(=O)c1nn(C)c2ccccc12 (centres undefined) was read as Pf Dd2 growth -20.0%.
For COC[C@@H]1[C@H](C(=O)N2CCN(c3ccccn3)CC2)CCC(=O)N1C the results were Pf Dd2 growth 17.3%.
